From ChEMBL document CHEMBL2218924, “A broad activity screen in support of a chemogenomic map for kinase signalling research and drug discovery” (Biochem J, 2013) come the findings set out here.

By residual activity is commonly meant the signal under treatment as a percentage of the control signal.

Test [1] concerns the target T1, Serine/threonine-protein kinase TBK1 (Homo sapiens) (UniProt Q9UHD2).
T1 sequence (whole entry): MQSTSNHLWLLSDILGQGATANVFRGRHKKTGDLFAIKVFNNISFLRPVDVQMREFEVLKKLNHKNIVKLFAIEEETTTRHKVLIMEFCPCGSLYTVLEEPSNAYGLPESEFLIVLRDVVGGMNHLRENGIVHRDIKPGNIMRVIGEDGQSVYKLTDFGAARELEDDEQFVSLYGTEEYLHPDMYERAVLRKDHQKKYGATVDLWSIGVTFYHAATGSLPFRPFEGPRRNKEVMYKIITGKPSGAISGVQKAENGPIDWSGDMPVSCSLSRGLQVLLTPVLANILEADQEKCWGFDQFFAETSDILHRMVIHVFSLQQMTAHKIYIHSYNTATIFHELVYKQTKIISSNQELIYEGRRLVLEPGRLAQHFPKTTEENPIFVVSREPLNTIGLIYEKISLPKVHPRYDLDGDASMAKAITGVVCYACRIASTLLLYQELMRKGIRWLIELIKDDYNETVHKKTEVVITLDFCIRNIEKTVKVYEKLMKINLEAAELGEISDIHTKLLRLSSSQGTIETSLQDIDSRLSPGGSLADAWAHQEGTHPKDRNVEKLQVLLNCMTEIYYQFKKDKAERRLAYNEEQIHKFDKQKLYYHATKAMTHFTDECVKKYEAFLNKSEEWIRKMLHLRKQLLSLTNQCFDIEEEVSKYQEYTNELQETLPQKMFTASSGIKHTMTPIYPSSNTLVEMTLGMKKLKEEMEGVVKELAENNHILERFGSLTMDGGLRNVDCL
To be noted: at 10 µM.

The target of test [2] is T2, TGF-beta receptor type-1 (Homo sapiens) (UniProt P36897).
T2 sequence (whole entry): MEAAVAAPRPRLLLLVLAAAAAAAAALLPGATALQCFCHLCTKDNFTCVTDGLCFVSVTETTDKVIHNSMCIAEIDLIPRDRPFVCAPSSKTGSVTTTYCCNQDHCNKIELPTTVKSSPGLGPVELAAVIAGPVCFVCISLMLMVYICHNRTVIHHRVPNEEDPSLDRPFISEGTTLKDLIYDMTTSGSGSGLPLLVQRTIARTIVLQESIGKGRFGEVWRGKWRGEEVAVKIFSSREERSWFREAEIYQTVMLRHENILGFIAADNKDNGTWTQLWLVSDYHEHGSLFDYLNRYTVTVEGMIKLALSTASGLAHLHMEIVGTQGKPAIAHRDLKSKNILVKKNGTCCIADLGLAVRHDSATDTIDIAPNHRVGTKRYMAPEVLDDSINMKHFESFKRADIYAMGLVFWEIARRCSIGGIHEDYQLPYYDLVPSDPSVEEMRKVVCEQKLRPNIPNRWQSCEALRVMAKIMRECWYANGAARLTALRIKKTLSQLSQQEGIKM
Conditions: at 1 µM.

The target of test [3] is T2, TGF-beta receptor type-1 (Homo sapiens). To be noted: at 10 µM.
For test [4], the target named is Insulin-like growth factor 1 receptor (Homo sapiens) (UniProt P08069). Conditions: at 1 µM.
Chain of Insulin-like growth factor 1 receptor (Homo sapiens) (P08069 31-736 limits assumed): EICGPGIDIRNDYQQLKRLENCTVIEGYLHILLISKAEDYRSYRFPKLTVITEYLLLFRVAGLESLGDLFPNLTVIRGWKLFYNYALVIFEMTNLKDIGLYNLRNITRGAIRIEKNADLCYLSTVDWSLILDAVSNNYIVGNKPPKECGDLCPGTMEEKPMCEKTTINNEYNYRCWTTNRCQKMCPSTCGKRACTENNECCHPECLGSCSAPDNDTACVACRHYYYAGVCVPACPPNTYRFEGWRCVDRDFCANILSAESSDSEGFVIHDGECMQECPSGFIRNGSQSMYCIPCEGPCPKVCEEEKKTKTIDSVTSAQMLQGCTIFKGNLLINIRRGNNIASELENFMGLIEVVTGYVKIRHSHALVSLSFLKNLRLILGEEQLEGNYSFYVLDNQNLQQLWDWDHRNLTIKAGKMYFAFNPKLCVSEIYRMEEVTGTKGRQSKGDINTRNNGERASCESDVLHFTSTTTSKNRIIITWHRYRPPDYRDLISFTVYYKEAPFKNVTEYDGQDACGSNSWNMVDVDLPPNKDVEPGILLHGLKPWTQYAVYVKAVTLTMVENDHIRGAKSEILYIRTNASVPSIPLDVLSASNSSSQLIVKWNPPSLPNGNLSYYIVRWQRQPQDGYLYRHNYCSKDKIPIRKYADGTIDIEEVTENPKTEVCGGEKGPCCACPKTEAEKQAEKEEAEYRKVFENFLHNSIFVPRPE
Chain of Insulin-like growth factor 1 receptor (Homo sapiens) (P08069 741-1367 limits assumed): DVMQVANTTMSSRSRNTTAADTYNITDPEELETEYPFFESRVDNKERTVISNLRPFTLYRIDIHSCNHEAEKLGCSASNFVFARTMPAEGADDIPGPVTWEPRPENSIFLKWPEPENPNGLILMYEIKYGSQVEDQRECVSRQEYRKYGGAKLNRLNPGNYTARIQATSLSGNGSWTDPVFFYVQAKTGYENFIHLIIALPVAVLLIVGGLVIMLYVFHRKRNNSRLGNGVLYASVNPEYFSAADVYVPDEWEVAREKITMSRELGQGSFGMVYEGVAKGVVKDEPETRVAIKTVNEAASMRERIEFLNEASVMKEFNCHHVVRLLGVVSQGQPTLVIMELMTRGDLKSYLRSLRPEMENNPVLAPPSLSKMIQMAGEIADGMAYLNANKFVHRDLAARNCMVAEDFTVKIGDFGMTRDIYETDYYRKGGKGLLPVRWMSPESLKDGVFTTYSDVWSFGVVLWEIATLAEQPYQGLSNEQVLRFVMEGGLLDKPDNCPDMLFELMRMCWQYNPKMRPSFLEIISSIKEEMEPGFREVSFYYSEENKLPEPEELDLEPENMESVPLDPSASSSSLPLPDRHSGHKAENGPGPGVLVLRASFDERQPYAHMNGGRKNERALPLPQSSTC
Test [5] shares this target. Conditions: at 10 µM.
Test [6] addresses T3, Inhibitor of nuclear factor kappa-B kinase subunit alpha (Homo sapiens) (UniProt O15111).
T3 sequence (whole entry): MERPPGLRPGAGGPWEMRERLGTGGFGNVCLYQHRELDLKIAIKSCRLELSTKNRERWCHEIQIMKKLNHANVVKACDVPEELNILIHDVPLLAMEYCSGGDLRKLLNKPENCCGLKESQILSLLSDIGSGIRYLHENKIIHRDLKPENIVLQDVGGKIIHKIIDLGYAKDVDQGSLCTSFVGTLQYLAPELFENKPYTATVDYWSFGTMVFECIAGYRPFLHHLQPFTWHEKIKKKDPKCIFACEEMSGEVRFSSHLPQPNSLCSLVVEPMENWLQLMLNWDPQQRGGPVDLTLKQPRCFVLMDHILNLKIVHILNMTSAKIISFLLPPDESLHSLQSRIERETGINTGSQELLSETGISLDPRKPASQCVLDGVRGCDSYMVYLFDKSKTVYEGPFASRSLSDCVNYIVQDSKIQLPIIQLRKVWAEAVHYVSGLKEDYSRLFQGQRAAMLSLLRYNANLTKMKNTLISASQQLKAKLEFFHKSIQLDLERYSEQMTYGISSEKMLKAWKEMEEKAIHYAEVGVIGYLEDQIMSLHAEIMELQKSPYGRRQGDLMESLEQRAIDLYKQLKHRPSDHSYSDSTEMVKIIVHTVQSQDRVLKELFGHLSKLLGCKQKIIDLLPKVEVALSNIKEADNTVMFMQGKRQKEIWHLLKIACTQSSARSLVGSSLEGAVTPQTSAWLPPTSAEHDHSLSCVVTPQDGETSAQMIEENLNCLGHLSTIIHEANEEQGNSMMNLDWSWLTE
To be noted: at 1 µM.

The target of test [7] is T3, Inhibitor of nuclear factor kappa-B kinase subunit alpha (Homo sapiens). To be noted: at 10 µM.
Test [8] addresses T4, Inhibitor of nuclear factor kappa-B kinase subunit beta (Homo sapiens) (UniProt O14920).
T4 sequence (whole entry): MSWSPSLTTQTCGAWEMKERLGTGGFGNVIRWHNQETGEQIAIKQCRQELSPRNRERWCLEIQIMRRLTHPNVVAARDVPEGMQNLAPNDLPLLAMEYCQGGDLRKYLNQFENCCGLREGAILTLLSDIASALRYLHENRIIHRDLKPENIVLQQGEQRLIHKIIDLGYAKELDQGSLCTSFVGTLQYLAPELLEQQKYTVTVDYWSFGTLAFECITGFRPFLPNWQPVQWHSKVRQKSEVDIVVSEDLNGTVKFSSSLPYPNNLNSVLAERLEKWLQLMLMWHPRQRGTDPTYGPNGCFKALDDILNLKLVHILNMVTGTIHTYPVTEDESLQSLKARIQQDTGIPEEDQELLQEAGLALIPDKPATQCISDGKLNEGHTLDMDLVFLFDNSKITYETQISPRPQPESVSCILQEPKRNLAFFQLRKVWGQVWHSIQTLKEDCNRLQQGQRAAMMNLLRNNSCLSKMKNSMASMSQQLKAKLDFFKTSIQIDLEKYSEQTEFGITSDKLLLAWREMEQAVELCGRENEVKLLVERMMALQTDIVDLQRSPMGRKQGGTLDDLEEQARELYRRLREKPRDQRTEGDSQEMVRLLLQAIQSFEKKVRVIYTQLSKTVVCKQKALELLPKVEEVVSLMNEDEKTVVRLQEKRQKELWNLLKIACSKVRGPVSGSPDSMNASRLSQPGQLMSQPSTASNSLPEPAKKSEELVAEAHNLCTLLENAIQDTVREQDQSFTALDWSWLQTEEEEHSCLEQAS
Conditions: at 1 µM.

Test [9] deals with T4, Inhibitor of nuclear factor kappa-B kinase subunit beta (Homo sapiens). Conditions: at 10 µM.
Test [10] addresses Insulin receptor (Homo sapiens) (UniProt P06213). Conditions: at 1 µM.

Chain of Insulin receptor (Homo sapiens) (P06213 28-758 limits assumed): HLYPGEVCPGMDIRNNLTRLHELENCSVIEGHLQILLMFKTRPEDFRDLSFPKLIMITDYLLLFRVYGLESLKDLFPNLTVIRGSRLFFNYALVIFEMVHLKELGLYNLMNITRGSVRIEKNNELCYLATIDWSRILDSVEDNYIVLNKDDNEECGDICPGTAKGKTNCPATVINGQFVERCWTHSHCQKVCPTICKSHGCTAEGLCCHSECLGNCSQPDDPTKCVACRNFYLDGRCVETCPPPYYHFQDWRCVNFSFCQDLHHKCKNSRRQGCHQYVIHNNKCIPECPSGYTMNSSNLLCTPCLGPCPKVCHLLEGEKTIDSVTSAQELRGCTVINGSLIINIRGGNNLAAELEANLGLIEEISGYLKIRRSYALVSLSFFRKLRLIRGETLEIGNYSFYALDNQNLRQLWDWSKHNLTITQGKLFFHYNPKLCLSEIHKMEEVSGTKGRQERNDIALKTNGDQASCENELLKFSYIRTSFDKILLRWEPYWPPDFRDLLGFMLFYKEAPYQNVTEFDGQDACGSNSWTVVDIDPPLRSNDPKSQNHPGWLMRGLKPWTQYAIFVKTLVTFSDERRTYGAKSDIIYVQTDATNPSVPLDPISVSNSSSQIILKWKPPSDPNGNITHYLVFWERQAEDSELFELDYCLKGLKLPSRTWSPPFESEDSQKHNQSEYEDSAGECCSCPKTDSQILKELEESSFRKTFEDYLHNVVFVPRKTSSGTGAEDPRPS
Chain of Insulin receptor (Homo sapiens) (P06213 763-1382 limits assumed): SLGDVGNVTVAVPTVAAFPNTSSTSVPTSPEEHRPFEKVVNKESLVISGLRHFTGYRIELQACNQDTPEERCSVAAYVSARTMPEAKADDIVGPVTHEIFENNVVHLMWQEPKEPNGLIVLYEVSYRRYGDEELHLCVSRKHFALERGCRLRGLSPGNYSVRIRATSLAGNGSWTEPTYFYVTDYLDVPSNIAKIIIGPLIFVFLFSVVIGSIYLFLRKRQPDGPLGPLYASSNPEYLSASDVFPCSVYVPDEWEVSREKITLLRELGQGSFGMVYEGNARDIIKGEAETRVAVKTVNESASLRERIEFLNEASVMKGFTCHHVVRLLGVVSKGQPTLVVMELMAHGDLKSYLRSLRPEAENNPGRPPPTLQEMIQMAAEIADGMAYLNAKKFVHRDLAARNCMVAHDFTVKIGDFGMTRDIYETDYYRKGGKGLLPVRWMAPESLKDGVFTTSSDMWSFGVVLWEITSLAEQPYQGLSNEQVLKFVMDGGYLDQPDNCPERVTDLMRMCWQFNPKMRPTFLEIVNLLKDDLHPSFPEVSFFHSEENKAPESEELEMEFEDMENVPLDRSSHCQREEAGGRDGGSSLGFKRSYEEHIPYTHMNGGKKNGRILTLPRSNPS

`CC[n+]1c(/C=C/N(C)c2ccccc2)n(-c2ccccc2)c2ccc(-c3nc4ccccc4s3)cc21`: the residual activity in test [1] was 68%; in test [2], 80%; in [3], 102%; in [4], 97%; in test [5], 86%; in test [6], 92%. Moreover, the residual activity turned out to be 93% in test [7], 105% in [8], 102% in test [9] and 107% in [10].
